Laboratory results published in PubChem BioAssay.

molecular target: PEG-3 (UniProt Q6IN02); assay: inhibition of PEG-3 promoter-driven reporter – cell-based, HeLa, luciferase, CREF/GAPDH counter-screen panel, dose response (AID 624167); details: CREF/GAPDH counter-screens; HeLa PEG-Prom luciferase reporter, overnight, run 2, dose range 1, at 100 µM (top of the series) unless noted
Sequence (Q6IN02 whole entry, looked up): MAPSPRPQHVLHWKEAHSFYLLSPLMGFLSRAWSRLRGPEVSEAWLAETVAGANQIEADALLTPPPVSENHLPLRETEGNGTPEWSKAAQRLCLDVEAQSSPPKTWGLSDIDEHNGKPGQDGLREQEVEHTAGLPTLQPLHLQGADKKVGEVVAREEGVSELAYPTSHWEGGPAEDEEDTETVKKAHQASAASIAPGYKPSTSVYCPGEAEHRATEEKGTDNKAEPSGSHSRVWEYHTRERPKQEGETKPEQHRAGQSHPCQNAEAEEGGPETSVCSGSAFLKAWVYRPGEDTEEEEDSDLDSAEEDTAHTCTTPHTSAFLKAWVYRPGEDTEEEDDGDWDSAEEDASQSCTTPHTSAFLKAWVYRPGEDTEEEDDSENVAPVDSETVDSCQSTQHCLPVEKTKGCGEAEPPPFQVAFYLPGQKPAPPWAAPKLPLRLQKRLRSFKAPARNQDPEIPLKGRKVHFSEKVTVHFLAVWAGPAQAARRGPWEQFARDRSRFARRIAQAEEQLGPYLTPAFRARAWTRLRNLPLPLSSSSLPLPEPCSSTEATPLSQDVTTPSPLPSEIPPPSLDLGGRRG

| Structure (SMILES) | inhibition |
| --- | --- |
| COc1ccccc1Nc1nc(-c2sc(NC(=O)c3ccco3)nc2C)cs1 | 52.5% |
| CCCc1nc2oc3c(NCCCN(C)C)ncnc3c2c2c1CCCC2 | 101% |
| Cc1cc(C2=NNC(=NC3CC3)SC2)c(C)n1-c1ccccc1F | 102% |
| CC(NNC(=S)N1CCN(c2ccccn2)CC1)c1nccc2ccccc12 (centres undefined) | 99.9% |
| COc1ccc2sc3cccc(NCCN(C)C)c3c(=O)c2c1 | 99.2% |
| COc1cc(C=NO)nc(-c2ccccn2)c1 | 73.1% |
| Cc1ccc(-n2cc(CNCCCn3ccnc3C)c(-c3ccc(F)cc3)n2)cc1 | 98.7% |
| CCCc1ccc(C(=O)O/N=C(\N)c2ccccn2)cc1 | 102% |
| Fc1ccc([C@@H]2CCNC[C@H]2COc2ccc3c(c2)OCO3)cc1 | 101% |
| Cc1ccc(-c2cc(C(=O)Nc3nccs3)c3ccccc3n2)c(C)c1 | 56.2% |
| CN1Cc2c(N3CCOCC3)nc3sc(C(=O)c4ccc(Br)cc4)c(N)c3c2CC1(C)C | 101% |
| COc1ccc(-n2cc(-c3ccccc3)c3c(N4CCOCC4)ncnc32)cc1 | 101% |
| CCOC(=O)c1c(SCCN2CCCCC2)n(-c2ccccc2)c(=S)n(-c2ccccc2)c1=O | 102% |
| CC(C)CC(N)c1csc(NC(=O)Nc2ccccc2C(C)(C)C)n1 (centres undefined) | 101% |
| O=c1c2c3c(sc2nc(N2CCNCC2)n1CCc1ccccc1)CCCCC3 | 101% |
| O=C(COc1ccc2c(c1)CCC2)Nc1ccccn1 | 94.2% |
| O=C(NNC(=O)c1cccnc1SCc1cccc([N+](=O)[O-])c1)c1ccccn1 | 56.6% |
| O=C(NC1=C(NC2CCS(=O)(=O)C2)C(=O)c2ccccc2C1=O)c1ccccc1 (centres undefined) | 99.7% |
| Cc1ccc(-c2nnc(N3CCN(c4ccccn4)CC3)c3ccccc23)cc1 | 101% |
| COc1ccccc1N1CCN(C(=O)c2sc3ncnc(N4CCN(c5ccccn5)CC4)c3c2C)CC1 | 93.5% |

| Structure (SMILES) | inhibition |
| --- | --- |
| O=C(Cn1ncc(Cl)c(Cl)c1=O)N1CCN(Cc2ccccc2)CC1 | 98.8% |
| Cc1ccc(NC(=O)Nc2ccnc(-c3cccnc3)n2)cc1 | 8.15% |
| COC(=O)C1=C(C)N(Cc2ccccc2)C(=NCc2cccc(Cl)c2)N[C@H]1c1ccccc1 | 101% |
| Cc1cc(C)c2sc(N(CCCN(C)C)C(=O)c3ccc(S(=O)(=O)N(C)Cc4ccccc4)cc3)nc2c1 | 101% |
| OC1(c2ccc(Cl)c(Cl)c2)C[n+]2ccccc2N1Cc1ccccc1 (centres undefined) | 101% |
| COc1cc(NS(C)(=O)=O)ccc1Nc1c2ccccc2nc2ccccc12 | 99.2% |
| NC(N)=N/N=C/c1ccc(Cl)cc1Cl | 99.1% |
| NS(=O)(=O)c1ccc(CCNc2nn3c(-c4ccc(F)c(Cl)c4)cnc3s2)cc1 | 74.3% |
| O=C(NCCc1ccccc1)c1ccc2c(c1)OCO2 | 97.8% |
| C(=N\Nc1ccc2ccccc2n1)/c1ccc2c(c1)OCCO2 | 96.2% |
| O=C(c1ccco1)N1CCN(C(c2ccccc2Cl)c2nnnn2Cc2cccs2)CC1 (centres undefined) | 44.9% |
| CCCCN(C)C(=O)c1ccc(Nc2nc(C(N)CCc3ccccc3)cs2)nc1 (centres undefined) | 94.6% |
| Cc1cc(C)c(CN2CCN(CCCn3cnc(C(=O)Nc4ccc(C)c(C)c4)n3)CC2)c(C)c1 | 101% |
| COc1cccc(Nc2nc(C(N)C3CCCCC3)cs2)n1 (centres undefined) | 102% |
| COc1ccc(NS(=O)(=O)c2ccc3ccccc3c2)c2ncccc12 | 73.1% |
| O=C(NCCc1ccccc1)c1ccc2c(c1)OCCCO2 | 102% |
| CC1CCN(c2ccc(-c3cccs3)nn2)CC1 | 97.2% |
| COc1ccc(C(=O)NNC(=O)c2ccccn2)cc1 | 95.9% |
| CC(C)CC1C(=O)N(Cc2cn(Cc3ccco3)nn2)CCS(=O)(=O)N1Cc1ccc(-c2ccc(F)cc2)cc1 (centres undefined) | 30.4% |

test system: Rat fibroblasts (CREF); assay: as above; details: CREF/GAPDH counter-screens; run 1, dose range 1, at 100 µM (top of the series)

| Structure (SMILES) | inhibition |
| --- | --- |
| COc1ccccc1Nc1nc(-c2sc(NC(=O)c3ccco3)nc2C)cs1 | 35.4% |
| Cc1cc(C2=NNC(=NC3CC3)SC2)c(C)n1-c1ccccc1F | 96.9% |
| COc1ccc(-n2cc(-c3ccccc3)c3c(N4CCOCC4)ncnc32)cc1 | 69.3% |
| CCOC(=O)c1c(SCCN2CCCCC2)n(-c2ccccc2)c(=S)n(-c2ccccc2)c1=O | 90.4% |
| O=C(COc1ccc2c(c1)CCC2)Nc1ccccn1 | 97.5% |
| O=C(NNC(=O)c1cccnc1SCc1cccc([N+](=O)[O-])c1)c1ccccn1 | 46.9% |
| COc1cc(NS(C)(=O)=O)ccc1Nc1c2ccccc2nc2ccccc12 | 86.1% |
| NS(=O)(=O)c1ccc(CCNc2nn3c(-c4ccc(F)c(Cl)c4)cnc3s2)cc1 | 28.6% |
| O=C(NCCc1ccccc1)c1ccc2c(c1)OCO2 | 93.9% |
| C(=N\Nc1ccc2ccccc2n1)/c1ccc2c(c1)OCCO2 | 53.6% |
| O=C(c1ccco1)N1CCN(C(c2ccccc2Cl)c2nnnn2Cc2cccs2)CC1 (centres undefined) | -23.5% |
| O=C(NCCc1ccccc1)c1ccc2c(c1)OCCCO2 | 100% |
| CC1CCN(c2ccc(-c3cccs3)nn2)CC1 | 96.1% |
| COc1ccc(C(=O)NNC(=O)c2ccccn2)cc1 | 100% |
| CC(C)CC1C(=O)N(Cc2cn(Cc3ccco3)nn2)CCS(=O)(=O)N1Cc1ccc(-c2ccc(F)cc2)cc1 (centres undefined) | 96.8% |
